# Inconclusive results are not listed. Values without a mark were called inactive. Activity calls are given as the source filed them. Calls come from the whole dose curve; as a rule, active = well fitted cell-killing curve with a large enough effect; inconclusive = small, poorly fitted or top-dose-only effect, or effect the other way; inactive = no such curve, though single readings can be large or run the other way.
# Assay: Quantitative highthroughput screen to assess conditional lethalithy of NOMO1 cells grown in Human Plasma-Like Medium with dialyzed fetal bovine serum (HPLM+ds) (AID 1963878); note: nearly all actives have a fitted effect of over 35% in size
# Settings: NOMO1 AML cells in HPLM+ds, CellTiter-Glo viability, 48 h; series mostly up to 45.8 µM; viability: at the top concentration
# Excerpt: Assay Provider: Jason Cantor Ph.D.
# Department of Biochemistry
# University of Wisconsin-Madison, Madison, WI, USA
# Chemical screening studies have identified drug sensitivities across hundreds of cancer cell lines but most putative therapeutics fail to translate. Discovery and development of drug candidates in models that more accurately reflect nutrient levels in human blood is a major challenge. Here we performed high-throughput screens in conventional versus Human Plasma-Like Medium (HPLM) to identify compounds that were "missed" when screening using the artificial culture condition. Sets of conditional anticancer compounds spanned phases of clinical development and included non-oncology drugs were assessed. […] We also traced conditional phenotypes for several chemotherapeutics to availability of HPLM-specific metabolites and confirmed others for compounds whose reported targets are encoded by nonessential genes. Our findings establish generalizable strategies for exploiting conditional lethality in HPLM to reveal therapeutic candidates and mechanisms of action in cancer cells.
# Described herein are the results of each viability screens against three cell lines: NOMO1 (an acute myeloid leukemia cell line); P12-Ichikawa (a T-cell acute lymphoblastic leukemia); and SEM (a B-cell ALL). Each assay was screened using 3 different cell culture media: homemade human plasma-Like medium with 10% dialyzed fetal bovine serum (HPLM+ds); RPMI1640 with 10% untreated FBS and 5mM glucose (RPMI+s); and RPMI1640 with 10% dialyzed fetal bovine serum and 5 mM glucose (RPMI+ds).
# PROTOCOL TABLE (as described by Inglese J, Shamu CE and Guy RK. 2007)
# SEQUENCE No. (e.g., 1, 2, 3, etc.); […] (e.g., Cells, Incubation, Reagent, etc.); VALUE and DESCRIPTION.
# 1; Cells; 5 uL; white, solid bottom 1536-well Greiner assay plate.
# 2; Compounds; 23 nL; Kalypsis pin tool (Wako USA) equipped with a 1536-well pin head to transfer to the assay plates.
# 3; Incubation; 48 hours; 37C incubation.
# 4; Reagent; 3 uL; CellTiter Glo (Promega).
# 5; Incubation; 5 min, room temperature
# 6; Detection; Luminescence, Viewlux PerkinElmer.
# NOTES (numbers refer to Sequence numbers above)
# 1. Briefly, 5 ul of cell reagent was dispensed using a Multidrop Combi Dispenser. The NOMO1 and SEM cells were plated at 500 cells/well and the P12-Ichikawa line at 1000 cells/well.
# 2. After seeding the cells, 23 nL of MIPE 4.1 library compounds (in DMSO) were added to each plate using a Kalypsys 1536 Pintool dispenser. Bortezomib at final concentration of […] and DMSO were added to each plate as positive and negative controls respectively. For each screen, MIPE 4.1 compounds were added over an eleven-point concentration range […] in 3-fold dilutions.
# 3. Each plate was covered with a stainless steel gasketed lid to prevent evaporation and incubated for 48 hour at 37C, 95% relative humidity, and 5% CO2.
# 4-5. Three microliter CellTilter-GloTM luminescent substrate mix (Promega) reagent was added to the assay plate and incubated at room temperature for 5 min.
# 6. The luminescence signal was measured using a ViewLux (PerkinElmer) multiplate reader with a 2 second exposure time per plate. Data for each compound were normalized as percent viability such that measurements for DMSO and the empty well controls in each plate were defined as 100% and 0%, respectively.
# Potency is the fitted concentration of half-maximal effect.
Compound,viability,Potency
C=CC[N+]1([C@H]2C[C@H]3[C@@H]4CC[C@H]5C[C@H](O)[C@@H](N6CCOCC6)C[C@]5(C)[C@@H]4CC[C@]3(C)[C@H]2OC(C)=O)CCCC1,87.4%,–
COc1nc(C)nc(Cl)c1NC1=NCCN1,86.9%,–
Cc1cnc(Nc2ccc(F)cc2Cl)nc1-c1c[nH]c(C(=O)N[C@H](CO)c2cccc(Cl)c2)c1,–,1.66 µM (active)
CC(C(C)N1CC(=O)NC(=O)C1)N1CC(=O)NC(=O)C1 (stereo not given),88.2%,–
CC(=O)OC1C(C)OC(Oc2c(-c3ccc(O)cc3)oc3cc(O)cc(O)c3c2=O)C(O)C1OC(C)=O (stereo not given),77.1%,–
COc1ccccc1N1CCN(CCN(C(=O)C2CCCCC2)c2ccccn2)CC1,96.2%,–
NC(N)=Nc1nc(CSCCC(N)=NS(N)(=O)=O)cs1,107%,–
NC(=O)C1CCCc2c1[nH]c1ccc(Cl)cc21 (stereo not given),–,5.9 µM (active)
Cc1cn([C@@H]2O[C@H](CO)[C@@H](O)[C@H]2F)c(=O)[nH]c1=O,104%,–
Nc1ccn(C2CO[C@H](CO)O2)c(=O)n1 (stereo not given in full),85.6%,–
Cc1cnc(Nc2ccc(N3CCN(C)CC3)cc2)nc1Nc1cccc(S(=O)(=O)NC(C)(C)C)c1,–,14.8 µM (active)
CN(C)[C@@H](CCOc1cccc2ccccc12)c1ccccc1,67.6%,–
Cc1ccc(C(=O)c2cc(O)c(O)c([N+](=O)[O-])c2)cc1,86.6%,–
Nc1nnc(-c2cccc(Cl)c2Cl)c(N)n1,109%,–
CC(=O)OCC(=O)[C@@]12N=C(C)O[C@H]1C[C@H]1[C@@H]3CCC4=CC(=O)C=C[C@]4(C)[C@@H]3[C@@H](O)C[C@@]12C,76.8%,–
CC(C)c1cc(-c2n[nH]c(=O)n2-c2ccc3c(ccn3C)c2)c(O)cc1O,–,0.105 µM (active)
OC(c1cc(C(F)(F)F)nc2c(C(F)(F)F)cccc12)C1CCCCN1 (stereo not given),–,23.5 µM (active)
C[C@]12C=CC(=O)C=C1CC[C@@H]1[C@@H]2C(=O)C[C@@]2(C)[C@H]1CC[C@]2(O)C(=O)CO,87.5% [at 23.2 µM],–
O=C1CCC(N2C(=O)c3ccccc3C2=O)C(=O)N1 (stereo not given),105%,–
O=C(NCc1ccccc1)[C@H](Cc1ccccc1)NC(=O)[C@@H]1O[C@@H]1C(=O)NCCc1ccc(O)cc1,78.8%,–

Compound,viability,Potency
COc1c(O)cc2c(c1O)[C@@H]1O[C@H](CO)[C@@H](O)[C@H](O)[C@H]1OC2=O,–,14.8 µM (active)
C[N+]1(C)[C@@H]2CC(OC(=O)[C@H](CO)c3ccccc3)C[C@H]1[C@H]1O[C@@H]12 (stereo not given in full),96.5%,–
CC(C)(C)c1nc2c3cc[nH]c(=O)c3c3cc(F)ccc3c2[nH]1,–,2.09 µM (active)
C=C(C)[C@@H]1CC[C@]2(C(=O)O)CC[C@]3(C)[C@H](CC[C@@H]4[C@@]5(C)CC[C@H](O)C(C)(C)[C@@H]5CC[C@]43C)[C@@H]12,96.4%,–
CC(=O)O[C@H]1C[C@@H]2CC[C@H]3[C@H]4C[C@H]([N+]5(C)CCCCC5)[C@@H](OC(C)=O)[C@@]4(C)CC[C@@H]3[C@@]2(C)C[C@H]1N1CCCCC1,98.8%,–
O=C(O)c1cccc(-c2noc(-c3ccccc3F)n2)c1,106%,–
CN(C)CCN1C(=O)c2cccc3cc(N)cc(c23)C1=O,–,14.8 µM (active)
COC(c1ccccc1)(c1ccccc1)[C@H](Oc1nc(C)cc(C)n1)C(=O)O,89%,–
O=C(O)CCCCCC(=O)NN=C1CCCC1,111%,–
C=C1C(=O)O[C@H]2[C@@H]1CCC(C)=CCC[C@@]1(C)O[C@@H]21,–,2.35 µM (active)
C[C@@H](NC(=O)c1ncnc(N)c1Cl)c1ncc(C(=O)Nc2cc(C(F)(F)F)c(Cl)cn2)s1,–,16.6 µM (active)
C=C1C(=O)OC(CCCCCCCC)C1C(=O)O (stereo not given),93.8%,–
CNC(=O)c1ccc2cc(C3(O)CCn4cncc43)ccc2c1 (stereo not given),101%,–
Clc1ccc(-c2nc3sccn3c2C=NOCc2ccc(Cl)c(Cl)c2)cc1,120%,–
Cn1cc(-c2ccc3nnc(Sc4ccc5ncccc5c4)n3n2)cn1,105%,–
CCC[C@@H](NC(=O)[C@@H]1[C@H]2CCC[C@@H]2CN1C(=O)[C@@H](NC(=O)[C@@H](NC(=O)c1cnccn1)C1CCCCC1)C(C)(C)C)C(=O)C(=O)NC1CC1,81.9%,–
COc1cc2nccc(Oc3ccc(NC(=O)Nc4ccc(F)cc4F)c(F)c3)c2cc1OC,97.7%,–
COc1cc(Nc2ncc(F)c(Nc3ccc4c(n3)NC(=O)C(C)(C)O4)n2)cc(OC)c1OC,–,4.69 µM (active)
COc1ccc2cccc(CCNC(C)=O)c2c1,92.5%,–
COCCn1c2c([n+](Cc3cnccn3)c1C)C(=O)c1ccccc1C2=O,–,0.0662 µM (active)
